Screening results: PubChem BioAssay, National Center for Advancing Translational Sciences (NCATS)
G9a inh = blocks human histone lysine methyltransferase G9a. G9a H3K9 monomethylation, AlphaScreen, 2 h. Q96KQ7. Potency, µM (titrated, usually from 102 µM), hits mostly inhibitors. AID 504332. hit rate 8.8% among 350,000; also: nearly all actives have a fitted effect of over 75% in size
Target sequence (Q96KQ7 913-1193 limits assumed): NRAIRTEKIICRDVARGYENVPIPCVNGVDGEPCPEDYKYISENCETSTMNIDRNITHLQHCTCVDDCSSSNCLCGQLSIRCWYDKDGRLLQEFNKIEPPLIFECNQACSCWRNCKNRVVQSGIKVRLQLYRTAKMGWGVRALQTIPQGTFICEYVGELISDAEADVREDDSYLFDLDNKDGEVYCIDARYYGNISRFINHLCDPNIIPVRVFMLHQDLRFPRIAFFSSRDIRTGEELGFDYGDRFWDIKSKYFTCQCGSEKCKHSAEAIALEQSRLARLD
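Step 1: enzyme (final 20 nM) with compound, 15 min RT. Step 2: substrate peptide 500 nM and SAM 20 uM, 2 h RT. Step 3: anti-H3K9me1 antibody and AlphaScreen beads, 10 min, then plate read.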
L3MBTL1 inh = blocks human L3MBTL1; hit rate 0.66% among 230,000; AlphaScreen L3MBTL1–H3K9me1 peptide binding; Potency, µM (titrated, usually from 57.1 µM), most hits filed as inhibitors; also: nearly all actives have a fitted effect of over 60% in size
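L3MBTL1 50 nM + b-AHA-H3(1-15)K9me1 75 nM, 30 min RT; compound added, 30 min RT; streptavidin donor/Ni-chelate acceptor beads 10 ug/mL each final, 30 min RT dark; AlphaScreen read.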
JMJD2A Tudor = JMJD2A Tudor domain (human) inhibition. O75164. AlphaScreen JMJD2A-Tudor / H3K4me3 peptide binding. Potency, µM (top dose mostly 114 µM), most hits filed as inhibitors. hit rate 4.4% among 390,000. AID 504339; also: nearly all actives have a fitted effect of over 50% in size
BAZ2B inh = BAZ2B (human) inhibition | AlphaScreen BAZ2B-H3K14Ac peptide displacement | AID 504333 | hit rate 4.4% among 360,000 | Potency, µM (titrated, usually from 114 µM), actives largely listed as inhibitors | Q9UIF8; also: nearly all actives have a fitted effect of over 60% in size
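AlphaScreen luminescence quantifies BAZ2B engagement of H3K14Ac peptide; the protein and biotinylated peptide are both at 50 nM final, buffer PBS pH 7.4 with 0.01% Tween-20, all steps at room temperature.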
Sfp PPTase inh = blocks B. subtilis Sfp PPTase activity; hit rate 3.5% among 310,000; Potency, µM, usual class: inhibitors; Q9F4F7; AID 1490; Biochemical Sfp PPTase activity, qHTS;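 also: the enzyme is Sfp with the accession as filed and its product quenches rhodamine fluorescence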
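Buffer: 50 mM Hepes-Na pH 7.6, 10 mM MgCl2, 0.01% Nonidet P-40, 0.01% BSA. Enzyme 15 nM, pre-exposed to compound 15 min; substrates then added and fluorescence change tracked over 30 min.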
HP1b binding inh = HP1-beta chromodomain-methylated histone interaction inhibition; P83916; AlphaScreen HP1-beta / biotin-H3K9me3 peptide binding; Potency, µM (top dose mostly 114 µM), actives largely listed as inhibitors; hit rate 0.56% among 390,000; AID 540317; also: nearly all actives have a fitted effect of over 70% in size
Target sequence (P83916 whole entry, looked up): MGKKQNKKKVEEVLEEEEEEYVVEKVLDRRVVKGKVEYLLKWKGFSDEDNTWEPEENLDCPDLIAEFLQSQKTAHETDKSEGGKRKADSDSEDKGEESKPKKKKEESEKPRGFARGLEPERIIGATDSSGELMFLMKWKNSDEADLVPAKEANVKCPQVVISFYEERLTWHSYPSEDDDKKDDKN
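HP1-beta protein (50 nM final) preincubated 30 min at room temperature with biotinylated H3(1-18)K9me3 peptide (50 nM) in PBS pH 7.4, 0.01% Tween-20, then compound added for 30 min. AlphaScreen streptavidin donor/nickel chelate acceptor beads (10 ug/mL final), 30 min dark, luminescence read.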
Hits are given with their value; i = inactive; ? = inconclusive; nt = no result given; [ ] = another dose, or the depositor's remark. In the library only some 12% were active in any assay of this set; here they are far more common. Calls follow the shape of the dose curve; as a rule, active = well fitted curve in the direction sought with a large enough effect; inconclusive = small, poorly fitted or top-dose-only effect, or another doubt; inactive = no such curve, though single readings can be large; an effect the other way counts as inactive or inconclusive.

SMILES	G9a inh	L3MBTL1 inh	JMJD2A Tudor	BAZ2B inh	Sfp PPTase inh	HP1b binding inh
COc1ccc(C2C(C(=O)c3ccco3)=C(O)C(=O)N2CCN2CCOCC2)c(OC)c1 (stereo not drawn)	35.5µM	nt	?	i	i	i
CC1=CCC2C(=O)N(c3nc4ccccc4n3C)C(=O)C2C1 (stereo not drawn)	i	nt	56.2µM	?	i	i
O=C(/C=C/c1ccc(Br)cc1)Nc1ccc(S(=O)(=O)Nc2ncccn2)cc1	nt	i	i	89.1µM	i	i
Cc1cc2ccccc2n1CCNC(=O)c1ccc(Br)cc1	i	nt	i	i	nt	i
COc1cc(/C=C(\C#N)C(=O)NCCc2ccccc2)cc(OC)c1O	32µM	nt	i	i	i	i
O=[N+]([O-])c1ccc(S(=O)(=O)Nc2ccc(S(=O)(=O)N3CCCC3)cc2)cc1	35.5µM	nt	i	i	i	i
CCc1ccc(OCCCSc2nc(-c3ccc(C(C)(C)C)cc3)nc3cc(=O)[nH]n23)cc1	i	nt	25µM	50µM	nt	i
Cc1ccc2oc(-c3ccc(NC(=O)CCC(=O)O)cc3)nc2c1	i	nt	i	i	nt	i
Cc1ccc2nc3[nH]c(=O)[nH]c(=O)c3c(N)c2c1	nt	nt	i	nt	nt	i
CCN(c1cccc(C)c1)c1ncnc2nc[nH]c12	i	i	i	i	i	i
Cc1cc(=O)n2nc(N3CCC(C(=O)Nc4ccc(C(C)C)cc4)CC3)sc2n1	i	nt	i	i	nt	i
Cc1ccc(OCCCCCN2CCOCC2)cc1	i	i	i	i	i	i
Cc1ccc(NC(=O)COC(=O)Cn2cnc3ccccc32)cc1S(=O)(=O)N(C)C	50µM	i	i	i	i	i
O=C(N/C(=C\c1ccco1)C(=O)N1CCOCC1)c1ccco1	32µM	i	i	i	28µM	i
COc1cc(C(CCN2CCCC(C)C2)c2c(OC)cc(OC)c3c(-c4ccccc4)cc(=O)oc23)cc(OC)c1OC (stereo not drawn)	i	nt	?	i	i	i
CCCCNS(=O)(=O)c1ccc2nc(SCC(=O)Nc3sccc3C#N)[nH]c2c1	71µM	i	i	i	63µM	i
CC(/C=N/n1c(-c2cccnc2)n[nH]c1=S)=C\c1ccco1	1.26µM	?	3.98µM	i	i	i
CN(C)c1cccc(NC(=O)c2ccco2)c1	?	nt	i	?	i	i
CCN(CC)CCC(c1ccc(N(C)C)cc1)c1c(OC)cc(OC)c2c1OC(=O)CC2c1ccc(OC)cc1 (stereo not drawn)	nt	nt	16µM	nt	i	?
C=CCOc1ccc(C2C(C(=O)c3cccs3)=C(O)C(=O)N2c2nnc(C)s2)cc1 (stereo not drawn)	nt	nt	?	nt	nt	i
Cc1ccc(OCCC(=O)OCC(=O)NCCc2ccc(Cl)cc2)cc1	i	i	i	i	nt	i
Cc1cccnc1NC(=O)c1ccc2nc(N)sc2c1	39.8µM	nt	i	i	i	i
O=C(COc1ccc(S(=O)(=O)NC2CCCCC2)cc1)NCc1ccccn1	i	i	i	i	i	i
COc1ccc(C2c3[nH]c4ccccc4c3C[C@H]3C(=O)N(C4CCN(Cc5ccccc5)CC4)CC(=O)N23)c(OC)c1 (stereo partly drawn)	?	nt	22.4µM	i	i	i
CCC(=Nc1ccccc1O)C1=C(O)CC(c2ccccc2)CC1=O (stereo not drawn)	i	i	i	i	79µM	i
SMILES	G9a inh	L3MBTL1 inh	JMJD2A Tudor	BAZ2B inh	Sfp PPTase inh	HP1b binding inh
CCN1CCN(c2oc(COc3ccc(-c4ccccc4)cc3)nc2C#N)CC1	40µM	?	?	32µM	?	i
O=C(O)c1ccc(N2C(=O)c3cccc4cccc(c34)C2=O)cc1	nt	i	i	i	i	i
O=C(O)CCc1ccc(-c2ccccc2)n1NC(=O)c1ccco1	?	nt	i	i	i	i
CCOC(=O)c1csc(N/N=C2\CCCc3ccccc32)n1	25.1µM	nt	?	?	79.4µM	i
Cc1nn(C)c(C)c1CN(C)C(=O)C1CCC(=O)N(C2CCCCCC2)C1 (stereo not drawn)	nt	nt	i	i	i	i
Nc1ccc(N2CCOCC2)c(Cl)c1	?	i	i[11.4 µM]	i	i	i
